Screening data deposited in PubChem by National Center for Advancing Translational Sciences (NCATS).
HEK cytotox = Cytotoxic Profiling in HEK 293 Cell Line of Diverse Libraries Using Quantitative High-Throughput Screening. AID 1345083, 2018. Potency, µM (highest dose often 115 µM), for inactives: at the highest dose activity change, negative = cytotoxicity, usual class: inhibitors. HEK 293 viability, ATP luminescence (CellTiter-Glo), 48-72 h. 6.6% of 94,000 active; also: nearly all actives have a fitted effect of over 60% in size
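HEK 293 cells seeded at 250 cells/well were exposed to compound for 48 or 72 hr at 37 degree Celsius. Viability taken as ATP content by CellTiter-Glo luminescence.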
Luciferase inh = Firefly luciferase inhibition profiling of diverse chemical library using quantitative high-throughput screening | Luciferin 4-monooxygenase (Photinus pyralis), P08659 | Potency, µM (top dose mostly 115 µM), most hits filed as inhibitors | AID 1347043, 2019 | 2.5% of 76,000 active | purified P. pyralis luciferase, luminescence, biochemical; also: nearly all actives have a fitted effect of over 65% in size
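Purified 10nM P. pyralis luciferase with 10uM D-luciferin and 10uM ATP in 50mM Tris acetate pH 7.5, 10mM Mg acetate, 0.01% Tween-20, 0.05% BSA. qHTS titration; luminescence read by CCD imager.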
GPT2 inh = Primary qHTS assay for inhibitors of Glutamate pyruvate transaminase 2 (GPT2); Alanine aminotransferase 2 (Homo sapiens), Q8TD30; Recombinant GPT2, coupled pyruvate oxidase/HRP Amplex Red fluorescence; Potency, µM (series often up to 57.7 µM), without a hit: at the highest dose activity change, negative = inhibition, hits mostly inhibitors; 0.25% of 100,000 active; also: nearly all actives have a fitted effect of over 60% in size
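GPT2 10ng/uL, a-KG 250uM, L-Ala 2mM, HEPES pH7.5 + 0.0001% Tween; 30 min RT. Then Amplex mix (PO/HRP/ThPP), 30 min RT dark, fluorescence. AOA 50uM used as positive control.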
3T3 cytotox = Cytotoxic Profiling in NIH 3T3 Cell Line of Diverse Libraries Using Quantitative High-Throughput Screening; NIH 3T3 viability, CellTiter-Glo ATP luminescence, 48-72 h; Potency, µM (series often up to 96.7 µM), for the others: top-dose activity change, negative = cytotoxicity, usual class: inhibitors; 4.3% of 94,000 active; AID 1345082, 2018; also: nearly all actives have a fitted effect of over 55% in size
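Cytotoxicity is measured as loss of cellular ATP: NIH 3T3 cells (400/well) are exposed to compound for 48 or 72 hr at 37 °C, then CellTiter-Glo luminescence is imaged after 10 min at room temperature.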
NPR1 antag = Natriuretic polypeptide receptor (hNpr1) antagonism - Primary qHTS. AID 1347048, 2019. Atrial natriuretic peptide receptor 1 (Homo sapiens), P16066. Potency, µM (top dose mostly 46.3 µM), for inactives: at the highest dose activity change, negative = inhibition, hits mostly inhibitors. HEK293 hNpr1 GloSensor cGMP, ANP-stimulated luminescence. 1.6% of 76,000 active; calls by dose curve; also: nearly all actives have a fitted effect of over 60% in size
Target sequence (P16066 whole entry, looked up): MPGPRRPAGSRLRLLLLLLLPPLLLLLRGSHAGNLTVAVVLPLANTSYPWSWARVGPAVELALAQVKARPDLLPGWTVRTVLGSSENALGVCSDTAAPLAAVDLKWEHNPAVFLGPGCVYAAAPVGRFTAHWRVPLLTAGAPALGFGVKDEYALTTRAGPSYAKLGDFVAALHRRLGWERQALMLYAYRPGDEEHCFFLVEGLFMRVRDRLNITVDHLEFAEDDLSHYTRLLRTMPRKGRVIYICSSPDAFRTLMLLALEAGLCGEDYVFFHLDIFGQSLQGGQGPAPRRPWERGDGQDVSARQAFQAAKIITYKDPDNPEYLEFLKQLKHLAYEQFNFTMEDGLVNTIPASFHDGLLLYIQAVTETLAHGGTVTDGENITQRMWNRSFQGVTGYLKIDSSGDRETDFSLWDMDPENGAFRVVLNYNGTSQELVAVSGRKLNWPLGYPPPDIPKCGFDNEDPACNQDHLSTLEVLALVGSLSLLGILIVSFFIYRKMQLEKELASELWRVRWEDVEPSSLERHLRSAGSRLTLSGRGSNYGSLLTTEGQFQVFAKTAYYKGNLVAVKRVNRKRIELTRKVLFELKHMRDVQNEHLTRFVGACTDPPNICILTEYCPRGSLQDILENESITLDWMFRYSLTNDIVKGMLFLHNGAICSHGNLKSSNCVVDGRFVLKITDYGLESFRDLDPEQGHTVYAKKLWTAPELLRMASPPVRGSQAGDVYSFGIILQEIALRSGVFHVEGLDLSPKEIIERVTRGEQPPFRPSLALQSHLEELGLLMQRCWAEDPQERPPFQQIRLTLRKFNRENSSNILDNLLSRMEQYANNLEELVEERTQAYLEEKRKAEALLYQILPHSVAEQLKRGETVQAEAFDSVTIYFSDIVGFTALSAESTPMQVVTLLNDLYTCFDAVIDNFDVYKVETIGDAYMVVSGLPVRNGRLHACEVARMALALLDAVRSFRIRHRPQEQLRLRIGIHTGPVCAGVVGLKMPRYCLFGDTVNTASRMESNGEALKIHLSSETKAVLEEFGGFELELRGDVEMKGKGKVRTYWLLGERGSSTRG
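Compound pre-incubated 30 min at room temperature on GloSensor-loaded HEK293 cells stably carrying hNpr1 and the pGS-40F cGMP biosensor. Stimulation uses hNppA at 0.1 nM final; luminescence is taken at baseline and 20 min post-agonist.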
* marks the source's active call; other numbers are inactive results; i = inactive; ? = inconclusive; . = not tested or not shown; ! = not confirmed by another sample; [ ] = another dose, or the depositor's remark. Compounds with a hit are over-represented: about 10% of the library has one in this group of screens. Unless noted, calls follow the shape of the dose curve; as a rule, active = well fitted curve in the direction sought with a large enough effect; inconclusive = small, poorly fitted or top-dose-only effect, or another doubt; inactive = no such curve, though single readings can be large; an effect the other way counts as inactive or inconclusive. % is scaled to controls: 0 for no effect and ±100 for the full control effect; potency is read from the fitted curve at half-maximal effect.

SMILES	HEK cytotox	Luciferase inh	GPT2 inh	3T3 cytotox	NPR1 antag
Cc1ccc(NC(=O)C2CCN(C(=O)c3ncn4c3COC(c3ccc(F)cc3)C4)CC2)cc1C (centres undefined)	13%	35µM*	5%	i	1%
CCOc1ccccc1C(=O)N1CCC(N2C(=O)CCC2C(=O)NCc2ccccc2)CC1 (centres undefined)	-8%	i	-6%	-3%	-1%
O=C(NCc1cccc(C(F)(F)F)c1)C1CCN(c2ccnc3ccnn23)CC1	35µM*	.	-4%	?	.
O=C(NCc1ccccn1)C1CCc2nnc(-c3cccc(C(F)(F)F)c3)n21 (centres undefined)	-12%	.	i	-12%	.
COc1ccccc1-c1ccc2c(C(=O)N3CCC(Cc4ccccc4)CC3)nn(C)c2n1	79µM*	.	i	?	.
COc1cccc(-c2ccc(C(=O)N3CCC(NC(=O)C(C)(C)C)CC3)cc2)c1	?	.	-5%	40µM*	.
CN(C)c1ccc2ncc(Nc3cccc(C(F)(F)F)c3)n2n1	?	i	i	?	6%[70.6 µM]
Cc1ccc(CN2C(=O)OC(c3cccc(NC(=O)Cc4ccccc4)c3)C2C(=O)NCC(C)C)cc1 (centres undefined)	?	i	i	?	-2%
Cn1ccc(NC(=O)C2(C)CCCc3cnc(NCc4ccccc4)nc32)n1 (centres undefined)	?	i	i	45µM*	-5%[70.6 µM]
O=C(O)CCn1ncc2cc(OCC3CCN(c4ncccn4)CC3)ccc21	-11%[172 µM]	63µM*	-13%[88.5 µM]	50µM*	3%[70.6 µM]
COc1ccc(-c2cnc3[nH]cc(CC(=O)Nc4ccncc4)c3c2)cc1	?	i	5%[88.5 µM]	32µM*	?
CN(c1cc(=O)c2ccnc(-c3ccccc3Oc3ccccc3)c2o1)C1CCOCC1	-29%[172 µM]	i	?	-93%[138 µM]	-4%[70.6 µM]
COc1cccc(-c2cn3cc(C(=O)NCCc4ccccc4F)nc3s2)c1	?	.	-14%	?	.
Cc1ccc(-c2cccc(CN3CCCC3C(=O)NCc3cccs3)c2)cc1Cl (centres undefined)	35µM*	.	.	16µM*	.
Cc1nn(-c2ccccc2)c2c1C(C)N(C1CCN(C(=O)c3ccccc3)C1)C2=O (centres undefined)	45µM*	.	.	?	.
COc1ccc(Nc2ccnc(N3CCC(N[S+](=O)([O-])c4cccc(C(F)(F)F)c4)CC3)n2)cc1	22µM*	.	i	18µM*	.
COc1cc(CN(C)C(=O)c2c(C)noc2-c2cccc(F)c2)cc(OC)c1OC	45µM*	i	-4%	?	1%
COc1ccc2nc([C@H]3CCN(CCCc4ccccc4)C3)[nH]c2c1	63µM*	71µM*	0%[88.5 µM]	?	0%[70.6 µM]
COc1ccc(CN2CC(c3nc(Cc4cccnc4)no3)C2)c(OC)c1	?	i	-9%	16µM*	?
Cc1ccccc1-c1nccn2c(C3CN(Cc4ccccc4O)C3)ncc12	89µM*	i	-24%[88.5 µM]	100µM*	2%[70.6 µM]
Cc1cccc(C)c1-c1nnc2ccc(C(=O)NCCc3ccccc3F)cn12	?	.	i	-12%	.
CC(=O)N1CCC2(CC1)CCN(Cc1cccs1)c1ccccc1O2	?	i	4%	-32%	3%
Cc1c(-c2ccccc2)[nH]c2c(CNC(=O)CN3C(=O)CNC3=O)cc(Cl)cc12	?	10µM*	i	?	2%
Cc1cccc(-c2nc3ccc(C(=O)NC4CC4)cc3o2)n1	45µM*	.	-4%	?	.
CC(C)C(=O)NC1CCN(C(=O)c2ccc(-c3cccs3)cc2)CC1	71µM*	.	i	?	.
SMILES	HEK cytotox	Luciferase inh	GPT2 inh	3T3 cytotox	NPR1 antag
COc1cc(F)ccc1-c1ccnc2nc(-c3cccs3)nn12	0%	i	-7%	0%	3%
O=C(c1ccccc1F)N1CCCC2(C1)C(=NC1CCCC1)NC(=O)N2c1cccnc1 (centres undefined)	i	.	-7%	-21%	.
COc1cccc(-c2ccccc2NC(=O)C2CCN(Cc3cc(F)ccc3F)CC2)c1	22µM*	i	0%	?	?
COc1ccc(NC(=O)N2CCC(CCc3nc(C4CCOCC4)no3)CC2)cc1F	?	.	i	?	.
O=C(NC1CCN(Cc2cccc(-c3ccc(F)cc3F)c2)CC1)c1cccc(Cl)c1	22µM*!	.	.	16µM*	.
NCc1ccc(-c2cccc(C(F)(F)F)c2)cc1	32µM*	.	-10%[88.5 µM]	32µM*	.
Cn1cccc1CN1CCCCCCNC(=O)[C@@H]2CCC[C@@H]21	-29%	i	1%	-11%	3%
Cc1ccc(OCC(=O)N2CCOc3ccc(CN4CCc5ccccc5C4)cc3C2)cc1	?	i	-10%	40µM*	-24%
COc1cccc(CN2Cc3cc(NC(=O)c4cc(OC)cc(OC)c4)ccc3OCC2=O)c1	?	i	0%	?	-1%
O=C1CC(c2ccccc2)N(Cc2cn[nH]c2-c2cccs2)CCCCCN1 (centres undefined)	79µM*	i	i	?	-1%
O=C(c1ccc(Cl)s1)N1CCC2(CC1)CN(c1ccncn1)CC2CO (centres undefined)	50µM*	i	i	?	?
COCCNc1ncc(-c2ccnc(C)c2)c2c1OCC2	?	i	i	?	7%[70.6 µM]
COc1ccc(CN2CC[C@H](c3nc4c(C(N)=O)cccc4[nH]3)C2)cc1	?	i	-25%[88.5 µM]	?	-12%[70.6 µM]
Cc1ccc(CN2C[C@H]3CN(Cc4cccc(OC(F)(F)F)c4)CCN3C2=O)cc1	63µM*	i	-15%[88.5 µM]	45µM*	-18%[70.6 µM]
CC(CN1c2ccccc2Sc2ccccc21)N(C)C (centres undefined)	.	.	10µM*!	.	.
c1cc(-c2nc3c(c(NCc4cn5c(n4)SCC5)n2)CCNCC3)ccn1	20µM*	i	i	?	0%
COCCNC(=O)C1(C)CCCc2cnc(Nc3ccccc3)nc21 (centres undefined)	?	i	-15%[88.5 µM]	?	-2%[70.6 µM]
O=C(NC1CCCCCCC1)C1CCCN(C2CCN(Cc3ccncc3)CC2)C1 (centres undefined)	?	i	i	-16%	0%
O=C(N[C@@H]1CN(C(=O)c2ccc3ccccc3n2)C[C@H]1CO)c1ccccc1	-9%	.	i	-24%	.
